Vif-A3F inh – Vif-A3F binding inhibition; HeLa A3F-eYFP + Vif (tagged APOBEC3F with the HIV-1 protein that degrades it), YFP fluorescence increase; Potency, µM (titrated, usually from 46.1 µM), without a hit: at the top dose activity, negative = active; 0.2% of 390,000 active; note: potency is the fitted concentration of half-maximal effect; % of control where 0% means no effect; nearly all actives have a fitted effect of over 65% in size
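HeLa cells stably expressing Vif plus C-terminally eYFP-tagged A3F were seeded, incubated overnight at 37 deg C, dosed with compound, incubated overnight again at 37 deg C. Yellow fluorescence (Ex 488/Em 500-530) reported blocked Vif-mediated A3F-eYFP degradation.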
Vif-APOBEC3G blk – inhibitors of Vif-APOBEC3G interaction; HeLa A3G-eYFP + Vif (tagged APOBEC3G with the HIV-1 protein that degrades it), YFP fluorescence, overnight; Potency, µM (top dose mostly 46.1 µM), without a hit: top-dose activity, negative = active, actives largely listed as inhibitors; 0.076% of 410,000 active; AID 602310; note: potency is the fitted concentration of half-maximal effect; % is set by controls: 0 for no effect and ±100 for the full control effect; nearly all actives have a fitted effect of over 60% in size
Target sequence (Q9HC16 whole entry, looked up): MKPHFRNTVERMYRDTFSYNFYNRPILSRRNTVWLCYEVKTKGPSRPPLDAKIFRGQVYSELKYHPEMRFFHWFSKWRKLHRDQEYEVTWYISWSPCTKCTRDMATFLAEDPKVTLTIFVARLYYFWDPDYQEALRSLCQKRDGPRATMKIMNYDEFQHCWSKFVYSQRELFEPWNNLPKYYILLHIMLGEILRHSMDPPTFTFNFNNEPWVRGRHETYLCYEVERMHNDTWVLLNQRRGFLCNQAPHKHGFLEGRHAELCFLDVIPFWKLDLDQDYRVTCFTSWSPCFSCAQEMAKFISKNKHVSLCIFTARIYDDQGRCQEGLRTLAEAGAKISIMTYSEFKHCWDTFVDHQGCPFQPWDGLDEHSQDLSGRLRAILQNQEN
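Read-out is eYFP fluorescence (Ex 488/Em 500-530) from Vif-expressing HeLa A3G-eYFP cells; more signal means A3G escaped Vif-mediated degradation. Cells plated overnight, compound pinned in, incubated overnight at 37 deg C.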
Giardia kill – kills Giardia lamblia; Giardia lamblia trophozoite viability; activity change, % at 7.66 µM, hits read low; 0.15% of 340,000 active; AID 540267; in the data active = activity change below about -80%; inconclusive = between about -30% and that limit;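 note: parasites exposed to compound for two days anaerobically before the ATP read; % is set by controls: 0 for no effect and ±100 for the full control effect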
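Giardia trophozoites, 100 cells per well, were exposed to compounds for 48 hrs at 37 deg C under anaerobic conditions; viability was then read as ATP content by bioluminescence after 15-30 min at room temperature.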
MCF10A rerep – induces DNA re-replication in MCF 10a normal breast cells. AID 624296. 2.9% of 350,000 active. Potency, µM (series often up to 46.1 µM), for the others: top-dose activity, positive = re-replication, most hits filed as activators. MCF 10A DNA re-replication, Hoechst nuclear intensity, 48 h; note: potency is the fitted concentration of half-maximal effect; % of control where 0% means no effect; nearly all actives have a fitted effect of over 50% in size
IL1B secr inh – blocks inflammasome-driven IL-1 beta release. THP-1 LPS/ATP IL-1B secretion, AlphaLISA, 16 h; active compounds read low. activity change, % at 57.5 µM. 4.7% of 360,000 active. AID 743279; in the data active = activity change below about -50%; inconclusive = mostly about -30% to -49%; note: % is set by controls: 0 for no effect and ±100 for the full control effect
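THP-1 cells pretreated 1 hr with compounds (up to 57.5 uM final), then stimulated with LPS (250 ng/mL final) plus ATP (1.25 mM final); secreted IL-1B measured by AlphaLISA after 16 hr, decreased signal indicating inhibition.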
SW480 rereplic – induces DNA re-replication in SW480 colon adenocarcinoma cells | 1.8% of 340,000 active | Potency, µM (doses to about 46.1 µM), for inactives: top-dose re-replication activation, actives largely listed as activators | SW480 DNA re-replication, Hoechst DNA content imaging, 48 h; note: potency is the fitted concentration of half-maximal effect; % of control where 0% means no effect; nearly all actives have a fitted effect of over 55% in size
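First, 250 cells per well were seeded. Next, compound or vehicle (23 nL) was pinned in, plates sat 48 hr at 37 C. Finally Hoechst was added for 40 min before fluorescence scanning.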
* = called active by the depositor; ? = inconclusive; nt = no result shown; [ ] = remark or other dose. This is a sample that favours compounds with a hit; in the whole collection about 6.9% have one here. Unless noted, calls come from the whole dose curve; as a rule, active = well fitted curve in the direction sought with a large enough effect; inconclusive = small, poorly fitted or top-dose-only effect, or another doubt; inactive = no such curve, though single readings can be large; an effect the other way counts as inactive or inconclusive.

SMILES	Vif-A3F inh	Vif-APOBEC3G blk	Giardia kill	MCF10A rerep	IL1B secr inh	SW480 rereplic
N#Cc1c(NCCN)nc(-c2ccco2)c2c1CCCC2	-2.8%	3.4%	-15.0	11.6µM*	-104.8*	18.4µM*
Cc1ccccc1OCC(O)CNCCOc1ccc(C(N)=O)cc1 (configuration not stated)	nt	nt	nt	9.3%	nt	-7.7%
CCOc1cc(/C=C\[N+](=O)[O-])ccc1OCC(=O)Nc1ccccc1C	0.6%	-23.8%	-6.6	2.91µM*	-21.2	?
COc1ccc2nc(C)cc(Sc3nc4ccccc4s3)c2c1	4.6%	-0.3%	-1.5	16.4µM*	-99.3*	?
Cc1csc(Sc2ccc([N+](=O)[O-])cc2C(=O)OCC(=O)NC2CCCC(C)C2C)n1 (configuration not stated)	-8.2%	1.5%	-3.7	17.8µM*	-6.5	?
Cc1ccc2nc(-c3ccc(NS(=O)(=O)c4ccc(F)cc4)cc3)sc2c1	-20.9%	-7.4%	-23.5	14.6µM*	-102.7*	?
CCOC(=O)C(CS)NCCN[C@@H](CS)C(=O)OCC (some centres not stated)	nt	nt	nt	0.5%	nt	0.7%
Cc1ccc(Nc2ncc(C(=O)N3CCN(c4cccc(Cl)c4)CC3)c3ccccc23)cc1Cl	2.3%	-8.9%	nt	nt	nt	nt
C=CCn1c(N)c(C(=O)NCc2ccco2)sc1=S	-14.3%	0.0%	-17.7	2.8%	?	0.4%
COc1ccc(NC(=O)Cn2nnc(C(=O)NCc3cccs3)c2N)cc1	-2.5%	0.4%	6.9	-0.6%	28.1	4.9%
COC(CN(C(=O)CCl)C(C(=O)NC1CCCCC1)c1ccccc1C)OC (configuration not stated)	9.1%	-13.3%	-5.0	?	-103.9*	?
Cc1ccc2[nH]c3c(c2c1)CCCC3C(N)=O (configuration not stated)	0.0%	-3.2%	-13.2	18.0%	33.1	12.9%
CCCOc1ccc(-c2nonc2NC(=O)c2cc(OC)c(OC)c(OC)c2)cc1OCCC	5.5%	2.8%	nt	nt	nt	nt
CC(NCc1ccc(-c2ccccc2)cc1)C(O)c1ccccc1 (configuration not stated)	-11.0%	-19.6%	0.7	25.9µM*	-95.8*	4.11µM*
COc1ccc(Nc2nnc(-c3ccccc3)c3ccccc23)cc1C(=O)N1CCCCC1	-7.7%	0.1%	10.7	0.2%	-14.3	9.0%
CC1(C)CC(=O)c2sc(NS(=O)(=O)c3ccc(Br)cc3)nc2C1	1.1%	3.3%	5.1	0.581µM*	19.4	-31.0%
COc1ccc(C(=O)c2no[n+]([O-])c2C(=O)c2ccc(OC)cc2)cc1	4.3%	?	-5.2	9.2µM*	-102.4*	?
NC(=O)COc1ccc(C(=O)/C=C2/C(=O)Nc3ccccc32)cc1	?	?	-7.9	?	-100.5*	23.1µM*
CCOc1ccc(-c2cc(C(=O)NCCCn3ccnc3)c3ccccc3n2)cc1	5.1%	0.8%	9.8	0.581µM*	-5.1	-17.8%
Cc1cc(C)cc(NC(=O)COc2cccc3c(=O)n(C)ccc23)c1	1.4%	-4.6%	nt	nt	nt	nt
O=C(CCCn1c(=O)[nH]c2ccsc2c1=O)N1CCN(c2ccc(Cl)cc2)CC1	1.2%	4.3%	nt	nt	nt	nt
Cn1cc(CCC(=O)N2CCCC(C(=O)c3cccc4ccccc34)C2)cn1 (configuration not stated)	0.4%	-1.6%	24.9	-3.8%	-9.1	-0.6%
CC(=O)c1ccc(NC(=O)c2cnn3c2NC(=C2CC2)C=C3C(F)F)cc1	nt	3.0%	nt	nt	nt	nt
CC1(C)CCC(c2ccc(Cl)cc2)=C(CN2CCN(c3ccc(C(=O)NS(=O)(=O)c4ccc(N[C@H](CCN5CCOCC5)CSc5ccccc5)c(S(=O)(=O)C(F)(F)F)c4)cc3)CC2)C1	nt	-6.6%	nt	nt	nt	nt
Nc1c2c(nc3ccn(-c4ccccc4)c(=O)c13)CCCCC2	5.2%	0.0%	-2.5	1.6%	-58.3*	-0.5%[9.22 µM]
SMILES	Vif-A3F inh	Vif-APOBEC3G blk	Giardia kill	MCF10A rerep	IL1B secr inh	SW480 rereplic
O=C(Nc1ccc(F)c(Cl)c1)C1CCCN1S(=O)(=O)c1ccc(F)cc1 (configuration not stated)	3.3%	1.6%	nt	nt	nt	nt
CCOc1ccccc1NC(=O)Cn1c(=O)n(C(C)C)c(=O)c2oc3ccccc3c21	-0.4%	4.4%	nt	nt	nt	nt
Oc1ccc(C[C@H]2CNC(=S)N2CC2CCCN2C[C@H](Cc2ccc(O)cc2)N2C[C@H](Cc3ccc(O)cc3)N(CC3CCCCC3)C2=S)cc1 (some centres not stated)	2.5%	-1.2%	3.2	11.6µM*	0.0	?
O=S(=O)(c1ccc(Cl)cc1)N1CCCC(c2nc(-c3ccc(F)cc3)no2)C1 (configuration not stated)	0.3%	-0.1%	8.1	6.0%	-26.3	12.0%[9.22 µM]
Cc1ccccc1N(C(=O)c1snc(C(N)=O)c1N)C(C(=O)NCc1ccccc1)c1ccc(O)cc1 (configuration not stated)	0.5%	-4.7%	3.1	?	-100.0*	?
CCOC(=O)N1CCN(c2c(NCc3ccccc3OC)c(=O)c2=O)CC1	-19.7%	-14.6%	22.0	6.4%	18.6	?
Cc1cccc(OCCCSc2nc3ccc(C)cc3[nH]2)c1	-3.5%	-6.4%	9.8	?	-72.2*	-3.3%
COc1ccc(CCNS(=O)(=O)c2ccc(N3CCCC3=O)cc2)cc1	-1.9%	-0.3%	-11.9	?	-2.8	0.4%
Cc1ccc(-n2cc(CNC(C)Cn3cncn3)c(-c3ccc(F)cc3)n2)cc1 (configuration not stated)	9.4%	7.2%	0.6	8.9%	?	-3.6%
S=C(NCCc1ccc(Cl)cc1)Nc1ccc(Cl)cc1Cl	-17.7%	-9.6%	0.3	?	-78.7*	28.1%
Cc1c(CCOC(=O)C2C3CC4CC(C3)CC2C4)sc[n+]1CC(=O)c1ccc(Br)cc1 (configuration not stated)	-26.9%	-0.2%	15.6	?	-85.0*	-1.7%
COC(=O)C(CC(C)C)NS(=O)(=O)c1ccccc1Br (configuration not stated)	nt	-1.3%	-4.2	nt	nt	nt
COC(=O)c1cccc(NS(=O)(=O)c2ccc(OC)cc2)c1C	2.9%	?	5.5	5.8µM*	33.4	?
CCOC(=O)c1ccc(Nc2nc(N)c3cc(OC)c(OC)cc3n2)cc1	?	-19.2%	?	20.6µM*	-10.3	?
O=C(CC(SCc1ccco1)c1ccc(O)cc1)c1cccs1 (configuration not stated)	-1.0%	-18.9%	1.1	?	-52.4*	-2.8%
N#CC1=C(N)NC(SCC(=O)O)=C(C#N)C12CCCC2	-2.5%	-8.6%	0.5	-2.0%	-4.1	-4.2%
COC(=O)c1ccc(N2CCCCC2)c(N)c1	8.0%	0.2%	-2.1	5.8%	9.9	-3.5%
